NF-kB neuron act: activators of NF-kB expression in neurons, primary screen, cell-based, HTS; human neuronal cells, NF-kB reporter expression; stronger effect = higher value; fold change at 12.5 µM; actives 1.6% (n = 190,000); AID 1239, 2008; in the data active means fold change above about 3.3
hgDAF12 agonist: H. glycines DAF-12 receptor agonists, primary screen, cell-based, luminescence, HEK293, GAL4 fusion, UAS-luciferase; actives 1.8% (n = 370,000); HEK293 GAL4-hgDAF12 UAS-luciferase reporter, agonist luminescence; normalized to butyrate control; AID 687014, 2013; activation, % at 6.8 µM; Nuclear hormone receptor DAF-12 (Heterodera glycines), GAL4 fusion;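 active means activation above a cutoff set at the mean of all screened compounds plus 3 SD, cut at about 10% in these data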;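 further: 0% = DMSO wells and 100% = sodium butyrate wells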
hcDAF12 agonist: H. contortus DAF-12 nuclear receptor activators, primary screen, cell-based, luminescence, HEK293, lit1-tk-luc reporter; HEK293 hcDAF-12 lit1-tk-luc reporter; 0% DMSO, 100% Δ7-dafachronic acid; activation, % at 6.8 µM; actives 1.4% (n = 370,000); AID 652067, 2013;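 active means activation above the mean of all tested compounds plus 3 SD, cut at about 5.5% in these data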;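 further: 100% = response to 3 µM Δ7-dafachronic acid high control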
APP 5'UTR act: activators of APP 5'UTR luciferase reporter, primary screen, SH-SY5Y cells. SH-SY5Y APP 5'UTR luciferase reporter, luminescence; zero percent = DMSO vehicle wells. activation, % at 2 µM. actives 1% (n = 190,000);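 active means activation above a set limit, based on mean plus 3 SD of controls, cut at about 140% in these data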
ssDAF12 agonist: S. stercoralis DAF-12 nuclear receptor activators, primary screen, cell-based, luminescence, HEK293, GRIP1 co-expression, lit1-tk-luc | activation, % at 6.8 µM | AID 652126, 2013 | HEK293 ssDAF-12/GRIP1 lit1-tk-luc reporter; % of 3 µM dafachronic acid response | actives 1% (n = 370,000) | Nuclear hormone receptor DAF-12 (Strongyloides stercoralis);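 active means activation above the mean over all tested compounds plus 3 SD, cut at about 0.9% in these data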;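 further: 0% = DMSO-only wells and 100% = 3 µM delta7-dafachronic acid wells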
Active calls of the source: *. An excerpt weighted towards active compounds, which were near 3.4% of everything screened.

What do the screens show for `CCN(C(=O)COC(=O)CNC(=O)C1CCCCC1)c1ccccc1`?
hgDAF12 agonist: 1; hcDAF12 agonist: -1; ssDAF12 agonist: 1.0*

How did Cc1ccc(-c2cc(C(=O)NN=C/C=C/c3ccco3)[nH]n2)cc1C do in these assays?
hgDAF12 agonist: 6; hcDAF12 agonist: 0; ssDAF12 agonist: -1

How did Cc1cc(NC(=O)c2cccs2)ncc1NC(=O)C(C)C do in these assays?
hgDAF12 agonist: 11*; hcDAF12 agonist: 0; ssDAF12 agonist: 1

Results for O=C(NC(=S)Nc1cccc2ncccc12)c1cccs1 ?
NF-kB neuron act: 1; hgDAF12 agonist: 3; hcDAF12 agonist: -2; APP 5'UTR act: 24; ssDAF12 agonist: -1

Results for CS(=O)(=O)c1nsc2nc(=O)c(/C=C3\C=Nc4ccccc43)c(N)n12 ?
NF-kB neuron act: 1; hgDAF12 agonist: 1; hcDAF12 agonist: 1; APP 5'UTR act: 6; ssDAF12 agonist: 1.0*

Results for Cc1ccc(NC(=O)Cn2nnc(-c3ccccc3F)n2)cc1C ?
hgDAF12 agonist: 0; hcDAF12 agonist: -3; ssDAF12 agonist: -1

How did C/C(=N\OC(=O)c1cccc(C)c1)c1sc(-c2ccccc2)nc1C do in these assays?
NF-kB neuron act: 3.6*; hgDAF12 agonist: 0; hcDAF12 agonist: 1; APP 5'UTR act: 2; ssDAF12 agonist: -1

Results for Fc1ccc2cc(-c3cccnc3)ncc2c1 ?
hgDAF12 agonist: 7; hcDAF12 agonist: 0; ssDAF12 agonist: -1

What do the screens show for `O=C(CC1CCCC1)NNC(=O)c1ccccc1O`?
hgDAF12 agonist: 5; hcDAF12 agonist: 0; ssDAF12 agonist: 1.3*

Results for CCOC(=O)[C@@]12CN(C(=O)OC(C)(C)C)CC=C1N(Cc1ccc(OC)cc1)C(=O)[C@H]2CC(=O)N1CCOCC1 ?
hgDAF12 agonist: 0; hcDAF12 agonist: 0; ssDAF12 agonist: -1

How did O=C(/C=C/c1cccs1)NNC(=O)c1ccccc1 do in these assays?
hgDAF12 agonist: 7; hcDAF12 agonist: 6.0*; ssDAF12 agonist: 0

What do the screens show for `C=CCN1C[C@@H](COCc2ccccc2)Oc2cccc(F)c2S1(=O)=O`?
hgDAF12 agonist: 4; hcDAF12 agonist: -2; ssDAF12 agonist: -2

Results for COC(=O)[C@]12C[C@H](CC(=O)NCc3cccc4ccccc34)C(=O)N(Cc3cccc4ccccc34)C1=C[C@H](C1CCCC1)O[C@@H]2C ?
hgDAF12 agonist: -2; hcDAF12 agonist: -2; ssDAF12 agonist: -1

How did CC(=O)Nc1c(-c2ccc(C(F)(F)F)cc2)nc2ncccn12 do in these assays?
hgDAF12 agonist: 1; hcDAF12 agonist: 0; ssDAF12 agonist: 0

What do the screens show for `Clc1ccc(-c2cn3c(n2)CCC3)cc1`?
NF-kB neuron act: 3.5*; hgDAF12 agonist: 3; hcDAF12 agonist: 1; APP 5'UTR act: 115; ssDAF12 agonist: 0

What do the screens show for `CC(C)(C)C1=CC(=Nc2ccccc2N)C=C(C(C)(C)C)C1=O`?
NF-kB neuron act: 0.92; hgDAF12 agonist: 13*; hcDAF12 agonist: 5; APP 5'UTR act: 0; ssDAF12 agonist: 2.9*

How did C#CCNC(=O)C[C@@H]1C(=O)N(Cc2ccc(OC)cc2)C2=CCN(C(=O)OC(C)(C)C)C[C@]21C(=O)OCC do in these assays?
hgDAF12 agonist: 1; hcDAF12 agonist: 0; ssDAF12 agonist: -1

How did NC(=O)c1ccccc1NC(=O)Nc1cccc(Cl)c1 do in these assays?
NF-kB neuron act: 1.1; hgDAF12 agonist: 3; hcDAF12 agonist: 0; APP 5'UTR act: 32; ssDAF12 agonist: -1

Results for COC(=O)[C@]12C[C@H](CC(=O)NCCCCc3ccccc3)C(=O)N(Cc3ccco3)C1=C[C@H](C(C)C)O[C@@H]2C1CC1 ?
hgDAF12 agonist: 0; hcDAF12 agonist: -4; ssDAF12 agonist: -1

Results for S=C(c1ccc(-c2ccc(Br)cc2)o1)N1CCOCC1 ?
hgDAF12 agonist: 12*; hcDAF12 agonist: 3; ssDAF12 agonist: 0

Results for COc1cccc(NC(=O)c2csc3c2CCCC3)c1 ?
NF-kB neuron act: 1; hgDAF12 agonist: 11*; hcDAF12 agonist: 1; APP 5'UTR act: 75; ssDAF12 agonist: 0

Results for NC(=O)C1(N2CCCCC2)CCN(c2ccc3nnc(-c4ccccc4)n3n2)CC1 ?
NF-kB neuron act: 0.78; hgDAF12 agonist: 0; hcDAF12 agonist: -3; APP 5'UTR act: -3; ssDAF12 agonist: -2

What do the screens show for `Cc1ccnc(Nc2nc(-c3ccc(F)cc3)cs2)c1`?
hgDAF12 agonist: 12*; hcDAF12 agonist: 6.4*; ssDAF12 agonist: -1

How did CN1C(=O)[C@@](O)(c2cccn2C)c2cc(Cl)ccc21 do in these assays?
hgDAF12 agonist: -1; hcDAF12 agonist: -2; ssDAF12 agonist: 0.9*

Results for Cc1[nH]nc2c1C(c1ccccc1)N(Cc1ccccc1)C2=O (stereo not drawn) ?
hgDAF12 agonist: -2; hcDAF12 agonist: 0; ssDAF12 agonist: -1

What do the screens show for `CCN1CCN(C(=O)c2cc(COc3ccc(C(C)=O)cc3OC)on2)CC1`?
hgDAF12 agonist: 12*; hcDAF12 agonist: 5; ssDAF12 agonist: 0

Results for CSc1ccccc1OCc1cc(C(=O)N2CCCC2c2nonc2C)no1 (stereo not drawn) ?
hgDAF12 agonist: 13*; hcDAF12 agonist: 5.9*; ssDAF12 agonist: 0

Results for CN1CCCN(C(=O)CN2C(=O)CC(C)(C)S(=O)(=O)c3ccccc32)CC1 ?
hgDAF12 agonist: 2; hcDAF12 agonist: -1; ssDAF12 agonist: 0

What do the screens show for `COC(=O)C(C)N1C(=O)S/C(=C/c2cc(C)n(C(C)C)c2C)C1=O` (stereo not drawn)?
NF-kB neuron act: 2.3; hgDAF12 agonist: 12*; hcDAF12 agonist: 2; APP 5'UTR act: 112; ssDAF12 agonist: -1

How did CN1CCN(c2ccc3c(c2)Oc2ccccc2CN(Cc2cn(Cc4ccc(C(F)(F)F)cc4)nn2)S3(=O)=O)CC1 do in these assays?
hgDAF12 agonist: -1; hcDAF12 agonist: -1; ssDAF12 agonist: -1

What do the screens show for `CCCC1CCC2(CC1)CCC2OC(=O)Nc1ccccc1OC` (stereo not drawn)?
hgDAF12 agonist: -1; hcDAF12 agonist: -1; ssDAF12 agonist: -1

Results for CCOc1ccc(C(=O)O/N=C(\N)c2ccccn2)cc1OCC ?
hgDAF12 agonist: 12*; hcDAF12 agonist: 2; ssDAF12 agonist: 0

What do the screens show for `COc1ccc(C2NCCc3c2[nH]c2ccccc32)cc1CSc1nc2ccccc2s1` (stereo not drawn)?
NF-kB neuron act: 0.94; hgDAF12 agonist: 2; hcDAF12 agonist: 5.7*; APP 5'UTR act: -6; ssDAF12 agonist: 1

How did CCOc1cccc2sc(N(CCN(CC)CC)C(=O)c3ccc(S(=O)(=O)N4CCCCC4)cc3)nc12 do in these assays?
NF-kB neuron act: 1; hgDAF12 agonist: 0; hcDAF12 agonist: 0; APP 5'UTR act: 9; ssDAF12 agonist: 2.0*
